The source of these data is PubChem BioAssay.

Active and inactive are the calls of the source.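 Rule for the calls, unless noted: active = inhibition above 20% together with a positive visual image hit; inconclusive = visual image hit but inhibition not above 20%; inactive = no visual image hit.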

The nature of experiment [1]: inhibitors of TNFa-induced NFkB p65 translocation, primary screen, imaging, HUVEC, MLSMR starter and 10KST1 sets (AID 438).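 For inhibition: signal is the nuclear over cytoplasmic p65 intensity ratio per well.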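 Note: compound added about 3h40 before a 20 min TNFalpha stimulation.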 The conditions noted are these: HUVEC TNFa-induced p65 nuclear translocation; cell count: measured here: nuclei count (cytotoxicity indicator), at 2.08 µM; inhibition: at 2 µM, stronger effect = higher value, 0% TNFa-plus-vehicle, 100% no-TNFa wells.
Experiment [2] is described as follows: inhibitors of mutant huntingtin aggregation, primary screen, imaging, exon1htt(103Q)mCFP cells, high-content imaging (AID 483;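 active = visual image review flags a hit and inhibition of aggregation exceeds 20%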;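 note: compound exposure lasted 3 days before fixation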;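 for nuclei count: percent of the per-plate median nuclei count of sample wells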). The conditions noted are these: exon1htt(103Q)mCFP cell line, aggregate imaging, at 2 µM; inhibition of aggregation: stronger effect = higher value; nuclei count: measured here: cell count, toxicity.
The nature of experiment [3]: inhibitors of E-selectin induction by TNFa, primary screen, imaging, HUVEC, immunofluorescence, MLSMR starter and 10KST1 sets (AID 487;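 active = visually confirmed hit in the image check and inhibition above 20%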;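 for inhibition: signal is fraction of cell area covered by stained E-selectin grains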;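 for nuclei count: 100% = median nuclei count of all wells on the same plate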). The conditions noted are these: HUVEC TNFalpha-induced E-selectin immunofluorescence imaging, at 2 µM; inhibition: stronger effect = higher value; nuclei count: measured here: cell number, toxicity.
Experiment [4] concerns the target Voltage-gated potassium channel subunit beta-2 (Rattus norvegicus) (UniProt P62483). Nature of the experiment: KvBeta enzyme negative modulators, primary screen, biochemical, NADPH fluorescence (AID 622;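 active = fluorescence slope higher than the sample average by over 3 SD, cut at about -0.22 in these data, passing the limit was not always enough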;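 note: slope of raw intensity against log time taken from 70 to 1610 s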). The conditions noted are these: recombinant KvBeta, 4-cyanobenzaldehyde reduction, at 10 µM, stronger effect = higher value.
For experiment [5] the target is unchanged. Nature of the experiment: KvBeta positive modulators, primary screen, biochemical, NADPH fluorescence (AID 623;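 active = NADPH fluorescence slope more negative than the mean of all samples by about 3 SD, 99.7% confidence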;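 note: fluorescence intensity change per second fitted from 20 to 320 s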). The conditions noted are these: Recombinant KvBeta, NADPH fluorescence decrease slope, 10 min; at 10 µM; stronger effect = lower value.
In experiment [6] the target is Muscarinic acetylcholine receptor M4 (Homo sapiens) (UniProt P08173). Nature of the experiment: compounds altering M4/GIRK thallium flux, either direction, primary screen, M4 allosteric agonist project, cell-based, HEK293 M4/GIRK, BTC-AM (AID 625;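 active = fluorescence slope after compound addition differing from the mean of all tested samples at 99.7% confidence, mostly higher but some lower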;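 note: thallium influx through GIRK channels coupled to M4 in HEK293 cells with BTC-AM dye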). The conditions noted are these: at 10 µM, actives lie on both sides.
A short description of experiment [7]: inhibitors of Sendai virus-induced IRF3 signaling, primary screen, TLR/RLR signaling modifier project, cell-based, Sendai virus stimulus, luciferase, 10K MLSCN set (AID 602276;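 active = inhibition at or above 50% at 10 µM; inactive = inhibition below 50%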;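 note: firefly luciferase from ISG56 promoter only with Renilla not read in this screen; 0% = Sendai virus plus DMSO and 100% = medium plus DMSO without virus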). The following applies: HEK293 RL24 IRF3 luciferase reporter, at 10 µM, stronger effect = higher value. For orientation: In a reporter assay the amount or activity of a reporter protein is the signal.

A short description of experiment [8]: inhibitors of poly I:C-induced TLR3 signaling, primary screen, cell-based, poly I:C stimulus, luciferase, 10K MLSCN set (AID 602277;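 active = inhibition of the reporter signal at or above 50%; inactive = inhibition below 50%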). The conditions noted are these: HEK293-TLR3 RL24 IRF3 luciferase reporter, at 10 µM, stronger effect = higher value.
In experiment [9] the target is Alpha-2C adrenergic receptor (Homo sapiens) (UniProt P18825). Kind of experiment: modulators of alpha2C/GIRK thallium flux, primary screen, cell-based, HEK293 alpha2C/GIRK1/2 (AID 624;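 active = fluorescence slope after compound addition differing from the mean of all screened samples at 99.7% confidence, in either direction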;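 note: slope of fluorescence ratio to pre-addition baseline per second over 15 to 24 s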). The following applies: thallium flux BTC fluorescence, at 10 µM, actives lie on both sides.
Experiment [10] in a line: inhibitors of larval lipid processing in zebrafish, primary screen, whole organism, PED6 fluorescence, gall bladder and intestine (AID 686;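 active = a full or partial loss of lipid-probe fluorescence in the fish gall bladder, intestine or both, judged by eye; inactive = no fluorescence loss, or compound toxic to the fish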;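 note: larvae 5 to 7 days old with five fish per well; signal comes from phospholipase A2 cleavage of quenched PED6 carried via bile; overnight exposure to compound and PED6 before scoring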). The following applies: Zebrafish larvae PED6 lipid processing, fluorescence scoring; screened at 20 µM (by protocol).

Muscarinic acetylcholine receptor M4 (Homo sapiens), sequence (P08173 whole entry, looked up): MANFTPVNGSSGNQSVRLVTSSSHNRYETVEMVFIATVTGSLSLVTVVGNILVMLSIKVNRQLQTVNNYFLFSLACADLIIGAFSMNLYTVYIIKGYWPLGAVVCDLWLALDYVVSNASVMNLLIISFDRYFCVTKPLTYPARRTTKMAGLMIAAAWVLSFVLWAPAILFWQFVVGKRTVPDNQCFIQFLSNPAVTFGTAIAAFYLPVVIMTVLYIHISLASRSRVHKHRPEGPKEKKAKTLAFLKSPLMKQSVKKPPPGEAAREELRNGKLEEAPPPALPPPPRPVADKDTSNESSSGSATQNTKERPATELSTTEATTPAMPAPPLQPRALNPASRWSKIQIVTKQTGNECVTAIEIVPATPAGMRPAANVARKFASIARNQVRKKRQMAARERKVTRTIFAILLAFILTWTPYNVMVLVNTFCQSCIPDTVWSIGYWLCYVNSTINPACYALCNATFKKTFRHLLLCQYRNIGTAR
Voltage-gated potassium channel subunit beta-2 (Rattus norvegicus), sequence (P62483 whole entry, looked up): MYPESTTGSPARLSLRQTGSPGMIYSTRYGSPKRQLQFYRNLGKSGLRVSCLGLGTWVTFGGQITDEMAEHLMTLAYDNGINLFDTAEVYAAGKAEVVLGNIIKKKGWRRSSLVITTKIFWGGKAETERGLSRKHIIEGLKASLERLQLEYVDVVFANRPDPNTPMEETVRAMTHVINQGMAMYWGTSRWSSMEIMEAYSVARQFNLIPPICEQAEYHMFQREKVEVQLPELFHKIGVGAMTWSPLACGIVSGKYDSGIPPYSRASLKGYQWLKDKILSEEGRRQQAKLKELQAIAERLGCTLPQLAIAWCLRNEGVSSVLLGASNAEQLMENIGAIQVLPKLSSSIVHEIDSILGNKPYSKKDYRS
Alpha-2C adrenergic receptor (Homo sapiens), sequence (P18825 whole entry, looked up): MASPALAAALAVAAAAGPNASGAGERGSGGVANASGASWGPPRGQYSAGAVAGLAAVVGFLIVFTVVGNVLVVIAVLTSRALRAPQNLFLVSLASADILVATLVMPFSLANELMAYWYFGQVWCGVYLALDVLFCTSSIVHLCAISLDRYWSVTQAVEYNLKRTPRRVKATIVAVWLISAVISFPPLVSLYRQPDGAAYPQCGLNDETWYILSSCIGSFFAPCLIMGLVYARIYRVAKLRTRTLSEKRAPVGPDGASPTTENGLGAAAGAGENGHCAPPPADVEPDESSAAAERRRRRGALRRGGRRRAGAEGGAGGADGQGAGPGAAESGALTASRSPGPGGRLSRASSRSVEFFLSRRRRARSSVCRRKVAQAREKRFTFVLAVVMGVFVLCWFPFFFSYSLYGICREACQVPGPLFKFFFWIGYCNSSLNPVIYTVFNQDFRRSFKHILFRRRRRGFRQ

As for `COc1cc(Cn2c(C(=O)O)cc3sccc32)cc(OC)c1OC`, the cell count in experiment [1] stood at 434. The inhibition in [1] was 8.6% (inactive); in [7], 14.9% (inactive); in experiment [8], 20.9% (inactive). Besides, the inhibition of aggregation in experiment [2] is 2.5% (inactive). In addition, the nuclei count amounted to 98.8% in [2] and 140% in [3]. For the same compound, the values for the fluorescence slope in [4] and in experiment [6] were -0.562 (inactive) and 0.00343 (inactive), respectively. The NADPH fluorescence slope in experiment [5] is -0.000122 (inactive).

For `O=C(Nc1ccc2c(c1)OCO2)C1CCCN1C(=O)Nc1ccccc1F` (stereo not given), the cell count in experiment [1] was determined as 432. The inhibition was 9% (inactive) in experiment [1], 16.1% (inactive) in experiment [7] and 24.2% (inactive) in experiment [8]. Also, in [2], the inhibition of aggregation was -11.8% (inactive). The values for the nuclei count in experiment [2] and in experiment [3] were 98.2% and 135%, respectively. For the same compound, the results for the fluorescence slope in experiment [4] and in [6] were -0.418 (inactive) and 0.0058 (inactive), respectively. The NADPH fluorescence slope in experiment [5] is 3.8e-05 (inactive).

Take `COc1cccc(-c2cc(C(=O)Nc3cc(OC)c(OC)c(OC)c3)no2)c1`: in experiment [1], the cell count is 461 and the inhibition was -4.5% (inactive). Besides, in experiment [2], the inhibition of aggregation was 1.1% (inactive) and the nuclei count was 55.1%. Further, in experiment [3], the inhibition is -12.3% (inactive) and the nuclei count was 97.2%. Also, in experiment [4], the fluorescence slope was -0.511 (inactive). The NADPH fluorescence slope in experiment [5] is -4.5e-05 (inactive). Also, the slope in experiment [9] is 0.00712 (inactive). In addition, in experiment [8], the inhibition is -2.13% (inactive).

`CCn1c(C(=O)N2CCCC(C(=O)O)C2)cc2sccc21` (stereo not given): in [1], the cell count was 335. For the same compound, the inhibition in experiment [1] is 26.3% (active); in [3] it was -32.2% (inactive); in experiment [7], -2.79% (inactive); in experiment [8], -4.5% (inactive). For the same compound, the inhibition of aggregation in experiment [2] is -57.1% (inactive). Also, the nuclei count in experiment [2] and in [3] was 115% throughout. In addition, the values for the fluorescence slope in [4] and in experiment [6] were -0.485 (inactive) and 0.00595 (inactive), respectively. For the same compound, the NADPH fluorescence slope in [5] was 8.2e-05 (inactive).

As for `COc1ccccc1OCCn1c(=O)sc2ccccc21`, the cell count in [1] was 478. Besides, the inhibition in experiment [1] was 9.8% (inactive); in [7] it was 1.53% (inactive); in experiment [8] it was 6.17% (inactive). For the same compound, the inhibition of aggregation in [2] is -14.7% (inactive). Moreover, the nuclei count in [2] stood at 90.3%; in experiment [3], 152%. In addition, the fluorescence slope is -0.477 (inactive) in experiment [4] and 0.0055 (inactive) in experiment [6]. In experiment [5], the NADPH fluorescence slope was 1.7e-05 (inactive).

For the compound `O=S(=O)(c1ccccc1)N1CCSC1c1ccco1` (stereo not given), in [1], the cell count amounted to 444. In addition, the inhibition in experiment [1] was 1.2% (inactive); in experiment [3], 33.5% (inactive); in experiment [7], -30.7% (inactive); in experiment [8] it was -9.12% (inactive). In addition, the inhibition of aggregation in experiment [2] is 7% (inactive). For the same compound, the nuclei count was 100% in experiment [2] and 102% in experiment [3]. Moreover, the fluorescence slope in experiment [4] is -0.555 (inactive); in [6], 0.00572 (inactive). For the same compound, the NADPH fluorescence slope in experiment [5] was -4e-05 (inactive).

Turning to `Cc1cc(NS(=O)(=O)c2ccccc2)n(-c2ccccc2)n1`, the cell count in [1] worked out at 395. The inhibition was 10.8% (inactive) in [1], -59.1% (inactive) in experiment [3], -0.656% (inactive) in experiment [7] and 28% (inactive) in experiment [8]. Also, the inhibition of aggregation in experiment [2] is -18.2% (inactive). The nuclei count in experiment [2] was 94.7%; in experiment [3], 106%. The results for the fluorescence slope in [4] and in experiment [6] were -0.544 (inactive) and 0.00508 (inactive), respectively. The NADPH fluorescence slope in experiment [5] was -4.8e-05 (inactive).

`N=c1c(C(=O)NCc2ccc(F)cc2)cc2c(=O)n3ccccc3nc2n1CCCN1CCOCC1`: the cell count in experiment [1] worked out at 537. In addition, the results for the inhibition in experiment [1], in experiment [3] and in experiment [8] were 4.4% (inactive), -45.8% (inactive) and 69.7% (active), respectively. The inhibition of aggregation in [2] was -26.3% (inactive). Besides, the nuclei count was 102% in experiment [2] and 122% in experiment [3]. Further, in [4], the fluorescence slope is -0.374 (inactive). Besides, in experiment [5], the NADPH fluorescence slope is -1e-05 (inactive). The slope in experiment [9] is 0.00357 (inactive).

Consider `O=c1oc2ccccc2n1CCn1c2ccccc2c2nc3ccccc3nc21`, for which, in experiment [1], the cell count stood at 714. Besides, the inhibition in [1] was -7.8% (inactive); in experiment [3], -9.3% (inactive); in experiment [7], -5.18% (inactive); in [8] it was 9.99% (inactive). In experiment [2], the inhibition of aggregation was -10.6% (inactive). Moreover, the nuclei count in experiment [2] is 103%; in experiment [3] it was 109%. The fluorescence slope in experiment [4] was -0.273 (inactive); in experiment [6], 0.00487 (inactive). For the same compound, in experiment [5], the NADPH fluorescence slope is -1.3e-05 (inactive).

`Cc1ccc(-c2cc(C(F)F)nc(NCc3cccnc3)n2)cc1`: in experiment [1], the cell count was found to be 590. Also, the inhibition in experiment [1] is -26.5% (inactive); in experiment [3], -97.8% (inactive); in experiment [7] it was 7% (inactive); in [8], -13.6% (inactive). Moreover, the inhibition of aggregation in experiment [2] is -44.3% (inactive). Further, the nuclei count in [2] is 81.9%; in experiment [3] it was 118%. The fluorescence slope was -0.467 (inactive) in experiment [4] and 0.00586 (inactive) in [6]. In addition, the NADPH fluorescence slope in experiment [5] is -1.4e-06 (inactive).

Regarding `CC(C)C12CN3CC(C(C)C)(CN(C1)C3c1ccc3c(c1)OCO3)C2=O` (stereo not given), in experiment [1], the cell count was 412 and the inhibition is 10.8% (inactive). Moreover, in experiment [2], the inhibition of aggregation is -9.1% (inactive) and the nuclei count is 98.4%. For the same compound, the fluorescence slope in experiment [4] is -0.304 (inactive). The NADPH fluorescence slope in [5] was -1e-05 (inactive). In addition, the slope in [9] was 0.00697 (inactive). Also, in [10], the call was inactive. In experiment [7], the inhibition is 11.3% (inactive). Besides, the inhibition in [8] was 20.8% (inactive).

By inhibition is commonly meant the change of the read-out against control, counted positive when it falls.
